In PubChem BioAssay (NCI):
About 83,000 compounds went through this panel and 20% of them were active in at least one assay; those are over-represented in the sample as a whole.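 Compound tested at a single concentration for 48 hours in 96-well plates; a percent growth value below 10 was scored as active.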 Active and inactive are the calls of the source.

Tests used:
Assay in all cases: NCI-60 one-dose screen, 48 h (100 = growth as untreated, 0 = no growth, -100 = all killed)
Conditions in all cases: 10 µM unless noted
HCT-15 colon = tested on: HCT-15 colon
HT29 colon = tested on: HT29 colon
SNB-75 CNS = tested on: SNB-75 CNS
SNB-19 CNS = tested on: SNB-19 CNS
U251 CNS = tested on: U251 CNS
PC-3 prostate = tested on: PC-3 prostate
SK-MEL-5 melanoma = tested on: SK-MEL-5 melanoma
UACC-62 melanoma = tested on: UACC-62 melanoma
LOX IMVI melanoma = tested on: LOX IMVI melanoma
SK-MEL-28 melanoma = tested on: SK-MEL-28 melanoma
SK-MEL-2 melanoma = tested on: SK-MEL-2 melanoma
EKVX NSCLC = tested on: EKVX NSCLC
SN12C renal = tested on: SN12C renal
UO-31 renal = tested on: UO-31 renal
TK-10 renal = tested on: TK-10 renal
ACHN renal = tested on: ACHN renal
CAKI-1 renal = tested on: CAKI-1 renal
A498 renal = tested on: A498 renal
CCRF-CEM leukemia = tested on: CCRF-CEM leukemia
MOLT-4 leukemia = tested on: MOLT-4 leukemia

Measured: growth

CCOC(=O)C/C(=N\Nc1cc(=O)[nH]c2ccc(Cl)cc12)C(=O)OCC
active: CCRF-CEM leukemia -51.5% | MOLT-4 leukemia -0.305%
inactive: HCT-15 colon 105% | HT29 colon 109% | SNB-75 CNS 96.7% | SNB-19 CNS 94.9% | U251 CNS 107% | PC-3 prostate 88.3% | SK-MEL-5 melanoma 98.7% | UACC-62 melanoma 92.5% | LOX IMVI melanoma 95.7% | SK-MEL-28 melanoma 103% | SK-MEL-2 melanoma 116% | EKVX NSCLC 105% | SN12C renal 94.9% | UO-31 renal 83.7% | TK-10 renal 104% | ACHN renal 99.3% | CAKI-1 renal 92.4% | A498 renal 108%

CN1CCN(c2ccc3c(c2)nc(NNC(=O)c2cnccn2)c2cccn23)CC1
inactive: HCT-15 colon 23.9% | HT29 colon 28.6% | SNB-75 CNS 66.7% | SNB-19 CNS 34.9% | U251 CNS 32.2% | PC-3 prostate 47.3% | SK-MEL-5 melanoma 31.2% | UACC-62 melanoma 12.9% | LOX IMVI melanoma 10.3% | SK-MEL-28 melanoma 24.8% | SK-MEL-2 melanoma 64.8% | EKVX NSCLC 30.1% | SN12C renal 27.6% | TK-10 renal 44.8% | CAKI-1 renal 22.5% | A498 renal 31.4% | CCRF-CEM leukemia 11.4% | MOLT-4 leukemia 13.9%
active: UO-31 renal 3.3% | ACHN renal 8.28%

Cn1cc(-c2csc(-c3cn(C)c4ccc(Br)cc34)n2)c2cnccc21
inactive: SK-MEL-2 melanoma 47.7% | A498 renal 68.7%
active: HCT-15 colon -78.6% | HT29 colon -76.2% | SNB-75 CNS -93.6% | SNB-19 CNS -86.9% | U251 CNS -80.4% | PC-3 prostate -74.9% | SK-MEL-5 melanoma -55.7% | UACC-62 melanoma -78% | LOX IMVI melanoma -92.1% | SK-MEL-28 melanoma -96% | EKVX NSCLC -79.1% | SN12C renal -91.5% | UO-31 renal -89.9% | TK-10 renal -75.7% | ACHN renal -99.5% | CAKI-1 renal -82.2% | CCRF-CEM leukemia -38.1% | MOLT-4 leukemia -58.9%

CCOC(=O)c1c2c(n3ccccc13)C(=O)c1ncccc1C2=O
active: U251 CNS 0.0106% | SK-MEL-5 melanoma -17.8% | UACC-62 melanoma -25.8% | LOX IMVI melanoma 0.56% | UO-31 renal 1.86% | ACHN renal 7.49% | CAKI-1 renal 9.11%
inactive: HCT-15 colon 22.4% | HT29 colon 47.6% | SNB-75 CNS 34.3% | SNB-19 CNS 16.5% | PC-3 prostate 19.9% | SK-MEL-28 melanoma 28.9% | SK-MEL-2 melanoma 65.6% | EKVX NSCLC 40.4% | SN12C renal 10.3% | TK-10 renal 38.4% | A498 renal 30.7% | CCRF-CEM leukemia 32.1% | MOLT-4 leukemia 31.9%

O=C(c1ccc(Cl)cc1Cl)N1c2ccccc2Sc2ccccc21
inactive: HCT-15 colon 29.6% | HT29 colon 47.5% | SNB-75 CNS 59.6% | SNB-19 CNS 57.3% | U251 CNS 33.1% | PC-3 prostate 44% | SK-MEL-5 melanoma 34.6% | UACC-62 melanoma 43.1% | LOX IMVI melanoma 23.9% | SK-MEL-28 melanoma 65.4% | SK-MEL-2 melanoma 88.7% | EKVX NSCLC 75.7% | SN12C renal 66.9% | UO-31 renal 65.3% | TK-10 renal 73.3% | ACHN renal 60.7% | CAKI-1 renal 50.5% | A498 renal 68.9% | CCRF-CEM leukemia 57.2% | MOLT-4 leukemia 26.4%

COc1cc(/C=C/c2cc(/C=C/c3ccc(O)c(OC)c3)n(C(=O)Nc3ccc(F)cc3)n2)ccc1O
active: HT29 colon -41.8% | PC-3 prostate 9.01% | SK-MEL-5 melanoma -8.36% | UACC-62 melanoma 2.01% | LOX IMVI melanoma 4% | SK-MEL-2 melanoma -27.1% | CAKI-1 renal -7.81% | CCRF-CEM leukemia 6.82% | MOLT-4 leukemia -3.56%
inactive: HCT-15 colon 10.6% | SNB-75 CNS 26.9% | SNB-19 CNS 20.2% | U251 CNS 13.4% | SK-MEL-28 melanoma 16.7% | EKVX NSCLC 26.9% | SN12C renal 17.9% | UO-31 renal 14% | TK-10 renal 38.1% | ACHN renal 20.2% | A498 renal 31.5%

Cc1ccc(O)c(NC(=O)c2ccc(CNc3ccnc(C(F)(F)F)c3)cc2)c1
active: CCRF-CEM leukemia 7.6%
inactive: HCT-15 colon 49.9% | HT29 colon 66.4% | SNB-75 CNS 72.5% | SNB-19 CNS 87.1% | U251 CNS 82.1% | PC-3 prostate 78.8% | SK-MEL-5 melanoma 36.5% | UACC-62 melanoma 13.9% | LOX IMVI melanoma 40.6% | SK-MEL-28 melanoma 109% | SK-MEL-2 melanoma 79.2% | EKVX NSCLC 60.5% | SN12C renal 46.4% | UO-31 renal 32.6% | TK-10 renal 96.7% | ACHN renal 39% | CAKI-1 renal 41.8% | A498 renal 80.7% | MOLT-4 leukemia 25.1%

CC(C)[C@@]12C[C@@H](OC(=O)COC(=O)c3ccccc3)[C@@](C)(O1)[C@@H]1CC[C@@H](C)[C@H]1[C@@H]2OC(=O)/C=C/c1ccccc1
inactive: HCT-15 colon 92.5% | HT29 colon 89.9% | SNB-75 CNS 72.6% | SNB-19 CNS 84.5% | U251 CNS 84% | PC-3 prostate 74.2% | SK-MEL-5 melanoma 90.7% | UACC-62 melanoma 83.2% | LOX IMVI melanoma 89.1% | SK-MEL-28 melanoma 107% | SK-MEL-2 melanoma 103% | EKVX NSCLC 81.8% | SN12C renal 31% | TK-10 renal 88.9% | CCRF-CEM leukemia 87% | MOLT-4 leukemia 80.8%
active: UO-31 renal -78.1% | ACHN renal -13.4% | CAKI-1 renal 5.14% | A498 renal -76.6%

CCN(CC)CCN(CCN(CC)CC)c1ccccc1
inactive: HCT-15 colon 104% | HT29 colon 102% | SNB-75 CNS 79.1% | SNB-19 CNS 87.3% | U251 CNS 98.2% | PC-3 prostate 87.4% | SK-MEL-5 melanoma 97.7% | UACC-62 melanoma 89.4% | LOX IMVI melanoma 88.7% | SK-MEL-28 melanoma 108% | SK-MEL-2 melanoma 106% | EKVX NSCLC 97.2% | SN12C renal 78.5% | UO-31 renal 66.4% | TK-10 renal 102% | ACHN renal 95.7% | CAKI-1 renal 86.6% | A498 renal 94.5% | CCRF-CEM leukemia 93.3% | MOLT-4 leukemia 89.8%

COc1ccc(C2=C/C(=C\c3ccc(Cl)cc3)C(=O)N2/N=C/c2ccc(Cl)cc2)cc1
inactive: HCT-15 colon 98.8% | HT29 colon 86.8% | SNB-75 CNS 105% | SNB-19 CNS 96.7% | U251 CNS 84.5% | PC-3 prostate 91.4% | SK-MEL-5 melanoma 99.5% | UACC-62 melanoma 84.4% | LOX IMVI melanoma 99.1% | SK-MEL-28 melanoma 101% | SK-MEL-2 melanoma 107% | EKVX NSCLC 93.8% | SN12C renal 87.7% | UO-31 renal 79.4% | TK-10 renal 87.2% | ACHN renal 98.3% | CAKI-1 renal 90.5% | A498 renal 103% | CCRF-CEM leukemia 100% | MOLT-4 leukemia 92%

S=c1ssnc1-c1cccs1
inactive: HCT-15 colon 99% | HT29 colon 105% | SNB-75 CNS 97.1% | SNB-19 CNS 96.8% | U251 CNS 100% | PC-3 prostate 94.3% | SK-MEL-5 melanoma 57.3% | UACC-62 melanoma 90.7% | LOX IMVI melanoma 92.3% | SK-MEL-28 melanoma 112% | SK-MEL-2 melanoma 103% | EKVX NSCLC 104% | SN12C renal 106% | UO-31 renal 99.9% | TK-10 renal 99.5% | ACHN renal 107% | CAKI-1 renal 92.1% | A498 renal 23.4% | CCRF-CEM leukemia 97.5% | MOLT-4 leukemia 84.9%

O=C(/C=C\c1ccco1)/C=C/c1ccco1
inactive: HCT-15 colon 105% | HT29 colon 108% | SNB-75 CNS 94.5% | SNB-19 CNS 105% | U251 CNS 104% | PC-3 prostate 95.6% | SK-MEL-5 melanoma 101% | UACC-62 melanoma 100% | LOX IMVI melanoma 96.8% | SK-MEL-28 melanoma 110% | SK-MEL-2 melanoma 109% | EKVX NSCLC 99.5% | SN12C renal 97.7% | UO-31 renal 76.3% | TK-10 renal 108% | ACHN renal 110% | CAKI-1 renal 107% | A498 renal 97.5% | MOLT-4 leukemia 112%
active: CCRF-CEM leukemia 8.75%

Cc1ccc(-c2nc(C(Cl)Cl)nc3cc(C)nn23)cc1
active: HCT-15 colon -2.36% | HT29 colon 3.2% | SNB-75 CNS -11.5% | U251 CNS 4.27% | EKVX NSCLC 5.75% | ACHN renal -45% | CAKI-1 renal -14.2% | A498 renal -2.75%
inactive: SNB-19 CNS 25.1% | PC-3 prostate 44.9% | SK-MEL-5 melanoma 44.8% | UACC-62 melanoma 59.5% | LOX IMVI melanoma 52% | SK-MEL-28 melanoma 38.4% | SK-MEL-2 melanoma 65.5% | SN12C renal 40.5% | UO-31 renal 51.3% | TK-10 renal 29% | CCRF-CEM leukemia 32.5% | MOLT-4 leukemia 16.7%

COC(=O)C1=C(C)NC(C)=C(C(=O)OCC(C)C)C1c1ccccc1[N+](=O)[O-] (stereo not given)
active: CCRF-CEM leukemia 7.1%
inactive: HCT-15 colon 41% | HT29 colon 87.3% | SNB-75 CNS 68.6% | SNB-19 CNS 82.4% | U251 CNS 68.8% | PC-3 prostate 35.8% | SK-MEL-5 melanoma 38% | UACC-62 melanoma 48.7% | LOX IMVI melanoma 42.4% | SK-MEL-28 melanoma 87.1% | SK-MEL-2 melanoma 64.8% | EKVX NSCLC 58.3% | SN12C renal 64.3% | UO-31 renal 28.3% | TK-10 renal 80.7% | ACHN renal 26.8% | CAKI-1 renal 21.9% | A498 renal 50.4% | MOLT-4 leukemia 43.6%

COc1ccc(NC(=O)c2cccc(C3CCc4c(cc(OC)c(OC)c4OC)O3)c2)cc1 (stereo not given)
inactive: HCT-15 colon 17.3% | SNB-75 CNS 13.1% | SNB-19 CNS 33.3% | U251 CNS 23.4% | UACC-62 melanoma 31.6% | LOX IMVI melanoma 28.7% | SK-MEL-28 melanoma 47% | EKVX NSCLC 47% | SN12C renal 31.4% | UO-31 renal 28.8% | TK-10 renal 43.7% | ACHN renal 41.1% | CAKI-1 renal 44.6%
active: HT29 colon 6.06% | PC-3 prostate 5.96% | SK-MEL-5 melanoma 4.29% | SK-MEL-2 melanoma 9.28% | A498 renal -8.67% | CCRF-CEM leukemia -1.05% | MOLT-4 leukemia 9.23%

COC1=CC(c2ccc[nH]2)=N/C1=C\c1[nH]c(C)c(CC(=O)OCc2ccccc2)c1C
inactive: SNB-19 CNS 23.5%
active: HCT-15 colon -11% | HT29 colon 4.42% | SNB-75 CNS -7.14% | U251 CNS -21% | PC-3 prostate 2.94% | SK-MEL-5 melanoma -91.5% | UACC-62 melanoma -31.7% | LOX IMVI melanoma -75.4% | SK-MEL-28 melanoma -18.2% | SK-MEL-2 melanoma -38.6% | EKVX NSCLC 5.59% | SN12C renal 6.3% | UO-31 renal -69% | TK-10 renal 4.1% | ACHN renal -9.81% | CAKI-1 renal 0.261% | A498 renal -11.9% | CCRF-CEM leukemia 4.82% | MOLT-4 leukemia 2.34%
